Records with an inconclusive call do not appear. A call without a number means that no potency is given here. Active and inactive are the calls of the source. Calls come from the whole dose curve; as a rule, active = well fitted inhibition curve with a large enough effect; inconclusive = small, poorly fitted or top-dose-only effect; inactive = no such curve, though single readings can be large or run the other way.
test: qHTS to identify inhibitors of the type 1 interferon - major histocompatibility complex class I in skeletal muscle: primary screen against the NCATS Mechanism Interrogation Plate v5.0 (MIPE) Libary (AID 1347411); details: iHSKM cells + IFN-b, HiBiT-tagged MHC-I luminescence, 24 h; series mostly up to 45.8 µM; note: nearly all actives have a fitted effect of over 65% in size
Excerpt: Assay Submitter (PI): Travis B. Kinder Ph.D. & James Inglese Ph.D.
Assay Development and Screening Technology Laboratory (ADST)
National Center for Advancing Translational Sciences (NCATS), Rockville, MD
National Institute of Health (NIH), Bethesda, Maryland
Idiopathic inflammatory myopathies, collectively referred to as myositis, are a group of rare autoimmune diseases characterized by skeletal muscle inflammation, weakness, and usually accompanied by systemic pathologies of the skin, lungs, or vasculature. Current immunosuppressive therapies and glucocorticoids are often not curative and are accompanied by harsh side effects, especially in children with juvenile myositis. We initiated a drug repurposing and development program to identify more targeted, less toxic therapeutics to treat myositis. Although its cause is not known, muscle from a subset of patients have an abundance of the inflammatory type 1 interferon (IFN) and a down-stream product major histocompatibility complex class I (MHC class I), which are both thought to contribute to damage and weakness. We conducted quantitative high throughput screening on 6,576 compounds (4,679 unique) through a series of cell-based assays to identify those that inhibit the IFN-stimulated expression of MHC class I in muscle precursor cells (myoblasts). The compound identification and evaluation strategy utilized a primary screen with reporter-tagged MHC class I in genome-engineered myoblasts, ATP content counter screen for viability, HLA-ABC immunofluorescence secondary screen, and HLA-B RT-qPCR tertiary screen.
The primary screen utilized CRISPR/Cas9 genome-engineering of immortalized human myoblasts, C25cl48, where a pro-luminescent reporter HiBit was fused to the C-terminus of endogenous MHC class I allele HLA-B*08:01 (HLA-B HiBit myoblasts). HiBit is an 11 amino acid fragment of NanoLuc luminescent reporter (Promega Corporation), and when complexed to the larger LgBit fragment, the reconstituted enzyme produces light in the presence of furimazine substrate (Schwinn et al., 2018). Briefly, HLA-B HiBit myoblasts were plated into 1536-well plates, treated with 4.0 ng/ml human IFN-beta and 2,480 compounds from the NCATS Mechanism Interrogation Plate v5.0 (MIPE5.0) in an 11-point, 1:3 titration with a high final concentration of 46 uM. After 24 hrs of treatment, cells were assayed by Nano-Glo HiBiT Lytic Detection System (Promega) and luminescence measured by a ViewLux 1430 Ultra HTS (Perkin Elmer).
Schwinn MK, Machleidt T, Zimmerman K, Eggers CT, Dixon AS, Hurst R, Hall MP, Encell LP, Binkowski BF, Wood K V. 2018. CRISPR-Mediated Tagging of Endogenous Proteins with a Luminescent Peptide. ACS Chem Biol 13:467-474. doi:10.1021/acschembio.7b00549
PROTOCOL TABLE (as described by Inglese et al., 2007)
SEQUENCE No. (e.g., 1, 2, 3, etc.); […] (e.g., Cells, Incubation, Reagent, etc.); VALUE; DESCRIPTION
1a; Cells; 5 uL; Use a Multidrop Combi (Thermo Scientific) to seed 300 cells/well into 24 Greiner 1536 well white/solid bottom, high base, TC plates in 5 ul/well of iHSKM growth medium (GM) without dexamethasone into columns 1+2. Add metal lids with gas-exchange holes
1b; Cells; 5 uL; Use a Multidrop Combi (Thermo Scientific) to seed 300 cells/well into 24 Greiner 1536 well white/solid bottom, high base, TC plates in 5 ul/well of iHSKM GM without dexamethasone + 4 ng/ml IFN-b into columns 3 - 48. Add metal lids with gas-exchange holes
2; Incubate; 1 hr; Incubate at 37 C, 5% CO2, 95% RH
3; Compounds; 23 nl; Use Pin Tool (Wako) to transfer DMSO control, ruxolitinib IFN-b inhibitor control [High Concentration = 80 uM final, 16-pt, 1:2 in duplicate], and library compounds in DMSO
4; Incubate; 24 hrs; Incubate at 37 C, 5% CO2, 95% RH
5; Dispense; 2.5 ul; Use BioRAPTR FRD (Beckman Coulter) to add HiBit lytic reagent
6; Incubate; 10 min; Incubate in the dark at ambient temperature for lysis
7; Detector; 5 sec; Measure luminescence with ViewLux 1430 Ultra HTS (Perkin Elmer). […]
Potency is the fitted concentration of half-maximal effect.

SMILES	Potency
N[C@@]1(C(=O)O)CS(=O)(=O)[C@H]2[C@H](C(=O)O)[C@H]21	inactive
NC(=O)c1ccc2nc(-c3ccc(Oc4ccc(Cl)cc4)cc3)[nH]c2c1	inactive
CC(=O)Nc1ccc([C@H](C)C(=O)Nc2ncc(C(C)C)s2)cc1	5.87 µM (active)
CC(=O)OC1C(C)OC(Oc2c(-c3ccc(O)cc3)oc3cc(O)cc(O)c3c2=O)C(O)C1OC(C)=O (stereo not given)	inactive
O=C(Nc1ccccc1Br)N[C@@H]1CCN(c2ccc(C(F)(F)F)cn2)C1	inactive
COc1cccc([C@@H](C)NCCCc2ccccc2Cl)c1	inactive
CC(C)(C)OC(=O)N[C@H]1CCCCCC=C[C@@H]2C[C@@]2(C(=O)NS(=O)(=O)C2CC2)NC(=O)[C@@H]2C[C@@H](OC(=O)N3Cc4cccc(F)c4C3)CN2C1=O	inactive
CC1CCC(C(=O)N(c2cc(C#CC(C)(C)C)sc2C(=O)O)C2CCC(O)CC2)CC1 (stereo not given)	inactive
COc1ccc(C2CC(c3ccccc3)=NN2c2ccc(S(N)(=O)=O)cc2)cc1 (stereo not given)	inactive
Cc1ccc(C(=O)Nc2cccc(C(F)(F)F)c2)cc1Nc1nc(-c2cccnc2)nc2c1cnn2C	33 µM (active)
CCn1c(C(=O)N(C2CC2)C2CC2)cc2c3c(ncn3C)c(Nc3cc(C)n(C)n3)nc21	inactive
O=C(O)c1c(Cl)c(Cl)c(Cl)c(Cl)c1-c1c2cc(I)c(=O)c(I)c-2oc2c(I)c(O)c(I)cc12	8.29 µM (active)
Clc1ccc(C(c2ccc(Cl)cc2)n2cc[n+](CC(OCc3ccc(Cl)cc3Cl)c3ccc(Cl)cc3Cl)c2)cc1 (stereo not given)	16.5 µM (active)
O=C(N[C@@H](c1ccccc1)[C@@H]1CCCCN1)c1cccc(C(F)(F)F)c1Cl	inactive
COc1ccc(-c2coc3cc(O)cc(O)c3c2=O)cc1	16.5 µM (active)
O=C(O)CCC1CCC(c2cc(F)ccc2F)(S(=O)(=O)c2ccc(Cl)cc2)CC1 (stereo not given)	inactive
O=C1C[C@@H](c2ccc(O)cc2)Oc2cc(O)cc(O)c21	inactive
O=C(NCc1ccncc1)C12C[C@H]3C[C@@H](C1)CC(c1ccc(Cl)cc1)(C3)C2	inactive
CC(C)C(C)C=CC(C)C1CCC2C3=CC=C4CC(O)CCC4(C)C3CCC21C (stereo not given)	inactive
O=C(CCCCCCC(=O)Nc1ccccc1)NO	1.47 µM (active)

SMILES	Potency
c1cc(-c2sc(-c3ccncc3)c(-c3ccncc3)c2-c2ccncc2)ccn1	inactive
COc1cc(NC(=O)c2ccc(-c3ccc(Cl)cc3)o2)cc(OC)c1	inactive
CC(C)(C)COc1ccc(-n2cc(C(=O)O)cn2)cc1C#N	inactive
O=C(O)C(O)Cc1ccc(O)c(O)c1 (stereo not given)	inactive
Nc1ncnc2c1nc(Cl)n2[C@@H]1O[C@H](CO)[C@@H](O)[C@@H]1O	inactive
CC(=O)O[C@]1(C(C)=O)CC[C@H]2[C@@H]3C=C(Cl)C4=CC(=O)[C@@H]5C[C@@H]5[C@]4(C)[C@H]3CC[C@@]21C	inactive
O=C1C(Cl)=C(NCCN2CCOCC2)C(=O)c2ncccc21	2.94 µM (active)
C=C1C(=O)[C@@]23C(CC[C@@H]1[C@H]2O)[C@@]12CO[C@]3(O)[C@@H](O)[C@@H]1C(C)(C)CC[C@@H]2O (stereo not given in full)	6.58 µM (active)
CN(C)Cc1ccc(-c2nc3cccc4c3n2CCNC4=O)cc1	14.7 µM (active)
O=C(O)c1ccc(-c2c[nH]c3ncc(-c4ccccc4)cc23)cc1C1CCCC1	inactive
O=C(Nc1cccc(Br)c1)c1cccc(S(=O)(=O)N2CCCCCC2)c1	inactive
Cc1ccc(C(C)(O)c2nc3ccccc3s2)c(C)c1 (stereo not given)	inactive
CC(=O)Oc1cc2c(s1)CCN(C(C(=O)C1CC1)c1ccccc1F)C2 (stereo not given)	inactive
NC(=O)c1cnc(-c2ccc(C3(N)CCC3)cc2)c(-c2ccccc2)c1	inactive
COc1ccc(-c2nc(N3CCOCC3)c3sc(CN(C)c4ncc(C(=O)NO)cn4)cc3n2)cn1	0.033 µM (active)
COc1cc(N2CCC(N3CCN(C)CC3)CC2)ccc1Nc1ncc(Cl)c(Nc2ccccc2S(=O)(=O)C(C)C)n1	18.6 µM (active)
C[C@]12CC[C@@H]3c4ccc(O)cc4C[C@@H](CCCCCCCCCS(=O)CCCC(F)(F)C(F)(F)F)[C@H]3[C@H]1CC[C@H]2O (stereo not given in full)	inactive
CCOC(CN1C(=O)[C@](CC(=O)Nc2ccc(C)cc2)(NC(=O)Nc2ccc(C)cc2)c2ccccc21)OCC	inactive
CN1CCN(CCOc2cc(OC3CCOCC3)c3c(Nc4c(Cl)ccc5c4OCO5)ncnc3c2)CC1	29.4 µM (active)
N[C@H](CSC(c1ccccc1)(c1ccccc1)c1ccccc1)C(=O)O	inactive

— PubChem BioAssay (NCATS)
